# Assay outcomes: PubChem BioAssay, Sanford-Burnham Center for Chemical Genomics
# Compounds with a hit are over-represented: about 3.2% of the library has one in this group of screens.
# aDG glyco up = increases alpha dystroglycan glycosylation | hit rate 0.22% among 360,000 | activation, % at 10 µM | Pro5-aDG cells, alpha-DG glycosylation AlphaScreen (IIH6); 0% Pro5, 100% B10-LARGE cell signal | AID 624168;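 active = activation of at least 8% versus controls, or a plate z-score of at least 8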;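 also: Pro5 are CHO cells carrying HIG-tagged alpha-DG that lacks glycosylation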
# FAS-TE inh = inhibitors of human fatty acid synthase thioesterase domain; hit rate 0.67% among 360,000; recombinant FAS-TE, OMFH fluorogenic substrate, fluorescence endpoint; P49327; inhibition, % at 15 µM;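 active = compounds whose normalised, plate-corrected inhibition of enzyme fluorescence in the single-dose primary screen is 50% or more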;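 also: 0% = DMSO with enzyme and 100% = substrate without enzyme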
# Target sequence (P49327 whole entry, looked up, the tested form may be a part): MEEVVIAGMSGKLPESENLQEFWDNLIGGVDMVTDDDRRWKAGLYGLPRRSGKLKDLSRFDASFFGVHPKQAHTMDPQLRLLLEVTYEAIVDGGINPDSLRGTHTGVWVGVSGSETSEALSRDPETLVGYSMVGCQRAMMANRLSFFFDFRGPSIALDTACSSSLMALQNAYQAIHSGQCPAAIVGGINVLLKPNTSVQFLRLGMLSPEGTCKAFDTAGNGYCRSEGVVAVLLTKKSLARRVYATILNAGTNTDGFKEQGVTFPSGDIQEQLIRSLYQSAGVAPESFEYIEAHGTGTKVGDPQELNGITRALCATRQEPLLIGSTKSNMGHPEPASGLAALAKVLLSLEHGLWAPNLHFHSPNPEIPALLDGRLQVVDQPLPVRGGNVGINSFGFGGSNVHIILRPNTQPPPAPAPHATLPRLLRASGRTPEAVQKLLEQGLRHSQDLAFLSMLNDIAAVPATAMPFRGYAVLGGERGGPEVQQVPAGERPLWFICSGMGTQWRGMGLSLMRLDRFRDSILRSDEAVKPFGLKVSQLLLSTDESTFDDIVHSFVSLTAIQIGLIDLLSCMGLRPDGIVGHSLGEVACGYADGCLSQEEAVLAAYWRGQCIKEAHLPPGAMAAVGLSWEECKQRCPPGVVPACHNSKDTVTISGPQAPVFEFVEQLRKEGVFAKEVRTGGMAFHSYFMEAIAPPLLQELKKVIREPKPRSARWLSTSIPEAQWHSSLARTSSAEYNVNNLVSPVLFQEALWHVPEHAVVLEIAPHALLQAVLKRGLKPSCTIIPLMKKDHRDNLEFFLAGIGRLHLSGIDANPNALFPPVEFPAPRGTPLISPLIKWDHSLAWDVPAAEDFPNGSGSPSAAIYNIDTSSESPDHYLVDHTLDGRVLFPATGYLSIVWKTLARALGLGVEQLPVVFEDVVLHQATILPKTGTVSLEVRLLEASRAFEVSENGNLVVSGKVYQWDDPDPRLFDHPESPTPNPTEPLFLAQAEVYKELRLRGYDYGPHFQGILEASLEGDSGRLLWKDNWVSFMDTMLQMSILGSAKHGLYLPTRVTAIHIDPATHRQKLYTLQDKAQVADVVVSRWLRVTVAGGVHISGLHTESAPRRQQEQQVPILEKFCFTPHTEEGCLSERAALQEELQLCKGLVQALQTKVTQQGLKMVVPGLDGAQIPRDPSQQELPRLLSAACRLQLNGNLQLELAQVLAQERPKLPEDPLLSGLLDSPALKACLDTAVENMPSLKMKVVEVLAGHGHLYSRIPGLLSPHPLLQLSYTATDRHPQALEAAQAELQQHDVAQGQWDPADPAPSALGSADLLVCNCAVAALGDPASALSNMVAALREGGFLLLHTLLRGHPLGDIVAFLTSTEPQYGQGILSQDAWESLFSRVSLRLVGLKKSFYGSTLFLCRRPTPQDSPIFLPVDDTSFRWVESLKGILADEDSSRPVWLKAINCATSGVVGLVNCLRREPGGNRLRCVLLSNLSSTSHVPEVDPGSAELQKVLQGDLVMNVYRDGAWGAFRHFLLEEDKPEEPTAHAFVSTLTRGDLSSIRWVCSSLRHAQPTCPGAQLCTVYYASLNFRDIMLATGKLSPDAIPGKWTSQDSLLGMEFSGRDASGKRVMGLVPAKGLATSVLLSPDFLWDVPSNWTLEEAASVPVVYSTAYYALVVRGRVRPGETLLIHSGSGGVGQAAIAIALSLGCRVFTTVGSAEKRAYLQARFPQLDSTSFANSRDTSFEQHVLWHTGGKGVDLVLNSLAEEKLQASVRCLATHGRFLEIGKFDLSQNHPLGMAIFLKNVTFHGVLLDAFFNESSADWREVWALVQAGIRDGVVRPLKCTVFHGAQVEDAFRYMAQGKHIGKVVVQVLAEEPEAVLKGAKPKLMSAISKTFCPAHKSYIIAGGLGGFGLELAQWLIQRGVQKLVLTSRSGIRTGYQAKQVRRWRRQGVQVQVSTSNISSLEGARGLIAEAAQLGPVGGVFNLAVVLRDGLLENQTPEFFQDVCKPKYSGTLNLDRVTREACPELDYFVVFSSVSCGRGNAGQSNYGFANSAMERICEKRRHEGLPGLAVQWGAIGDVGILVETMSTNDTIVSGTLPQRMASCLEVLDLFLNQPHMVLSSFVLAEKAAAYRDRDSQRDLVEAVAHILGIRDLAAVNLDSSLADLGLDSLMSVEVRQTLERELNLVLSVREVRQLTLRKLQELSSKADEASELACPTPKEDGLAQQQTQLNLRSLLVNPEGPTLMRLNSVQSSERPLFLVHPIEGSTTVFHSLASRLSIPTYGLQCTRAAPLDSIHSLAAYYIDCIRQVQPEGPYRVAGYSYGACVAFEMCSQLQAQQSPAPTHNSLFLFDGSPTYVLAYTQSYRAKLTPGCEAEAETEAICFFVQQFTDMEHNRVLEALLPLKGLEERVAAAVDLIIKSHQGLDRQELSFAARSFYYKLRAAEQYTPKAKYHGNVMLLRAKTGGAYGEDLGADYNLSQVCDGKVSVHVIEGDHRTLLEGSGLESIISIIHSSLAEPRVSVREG
# H9c2 protect = protects H9c2 cardiomyocytes from peroxide injury. AID 588492. H2O2 injury protection, ATPLite, 2 h. protection from H2O2 cell death, % at 20 µM. hit rate 0.63% among 360,000;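 active = compounds giving at least 50% protection of heart cells from peroxide-induced death in the single-dose screen, raw or plate-pattern-corrected value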;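 also: 0% = DMSO wells with peroxide and 100% = DMSO wells without peroxide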
# PfG6PD inh = PfG6PD (Plasmodium falciparum) enzyme inhibition | PfGluPho enzyme, NADPH resazurin-diaphorase fluorescence | inhibition, % at 20 µM | hit rate 0.78% among 350,000 | AID 504690;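 active = inhibition reaching at least a set limit at 20 µM in the primary screen, cut at about 59% in these data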;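 also: 0% = DMSO wells with substrate and 100% = DMSO wells lacking glucose-6-phosphate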
# CRFBP-R2 block = CRF-BP/CRF-R2 complex antagonism | HEK293 CRF-R2/CRF-BP, CRF-induced calcium fluorescence | hit rate 0.59% among 350,000 | inhibition, % at 11.8 µM;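 active = inhibition of the ligand-induced calcium signal above about 50% at the single tested concentration, limit read from the data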
# CRFR2-BP ag = agonists of human CRF-binding protein/CRF-R2 receptor complex; HEK293 CRF-R2/CRF-BP, calcium dye fluorescence (FLIPR); percent of saturating CRF peptide response; activation, % at 13.2 µM; hit rate 0.46% among 350,000; AID 588473;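 active = activation of at least 50%, plus an integration ratio under a set limit after plate pattern correction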;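 also: plate controls were neutral control wells without compound for no effect and CRF at EC100 for full effect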
# Starred values were filed as active, the others as inactive; / = not tested or not shown.
SMILES,aDG glyco up,FAS-TE inh,H9c2 protect,PfG6PD inh,CRFBP-R2 block,CRFR2-BP ag
Cc1[nH]c2ccccc2c1C(=O)CSc1nc2ccccc2[nH]1,-0.3,6.5,66.5*,10.2,-14.2,4.7
CC(C)(CNC(=O)c1ccc(Br)o1)CNC(=O)c1ccc(Br)o1,-0.2,-4.5,22.8,12.1,76.4*,-0.6
Cc1ccc(C(CC(=O)NCCCN(C)C)c2ccc(OC(C)C)cc2)cc1 (stereo unspecified),-0.2,-6.1,8.2,2.2,-12.6,-0.8
CCOC(=O)C1CCN(c2cc3c(cc2NC(=O)c2ccccc2Br)n(C)c(=O)n3C)CC1,-0.5,8.6,51.9*,4.5,-3.5,-5.3
CC1=CC(C)(C)N(C(=O)c2ccccc2)c2ccc(C)cc21,-0.2,17.8,-8.1,-31.1,-49.5,67.2*
CCOC(=O)/C=C(\C)Sc1cc(=O)oc2ccccc12,0.4,6.3,11.2,3.0,17.9,0.1
C/C(=N\N=C(/N)c1nonc1N)c1ccc2c(c1)OCO2,-0.1,4.7,-6.4,-8.9,4.9,-3.7
C[C@@H](NC(=O)c1nc[nH]c1C(=O)NCC(=O)OCc1ccccc1)c1ccccc1,-0.2,-121.7,92.4*,15.1,0.8,1.1
O=C(COC(=O)c1ccc([N+](=O)[O-])cc1)NCCC1=CCCCC1,-0.1,38.2,0.2,-3.2,12.6,-0.6
COc1cc(C(=O)N/N=C/c2ccc(OC(=O)c3cccc(C)c3)c(OC)c2)ccc1O,0.2,4.9,58.0*,14.3,1.5,0.1
CC(=O)OC(C)C1C2=C(C(=O)CC1(C)O)C(=O)c1c(ccc(-c3ccc4c(c3O)C(=O)C3=C(C4=O)C(C(C)OC(C)=O)C(C)(O)CC3=O)c1O)C2=O (stereo unspecified),-0.9,27.8,7.4,61.2*,6.8,-4.1
COc1ccccc1N1CCN(c2ncc(C(=O)N3CCN(c4cccc(Cl)c4)CC3)c3ccccc23)CC1,4.6,29.5,-18.4,-2.0,-289.9,114.6*
N#C/C(=C\c1ccc2c(c1)OCO2)C(N)=S,0.0,-6.7,2.0,13.3,5.1,1.3
O=C1C=C(Nc2cccnc2)c2ccccc2C1=O,3.0,18.3,-17.8,21.2,1.2,-4.5
COc1ccccc1S(=O)(=O)Nc1cc(C)nn1-c1ccc(C)cc1,0.0,-2.0,-3.7,38.0,-10.6,-0.3
Oc1ccccc1CN1CCCC(N2CCN(c3cccc(C(F)(F)F)c3)CC2)C1 (stereo unspecified),0.5,-0.3,-3.1,0.1,-12.7,4.1
CCN1C(=O)/C(=C/C=C2/SCCN2C)SC1=S,-0.2,-83.0,-15.6,5.3,-18.2,59.2*
CSc1ncccc1C(=O)N(C)CC(=O)Nc1cccc(F)c1,-0.3,-5.3,-2.4,-4.5,99.7*,0.1
Cc1cc(C)nc(NC(=O)c2c(F)c(F)c(F)c(C(=O)Nc3cc(C)cc(C)n3)c2F)c1,1.0,6.6,16.1,5.8,31.5,0.9
CCCCC(=O)N1C(C)CCC1C (stereo unspecified),-0.1,-7.9,-1.3,-8.3,26.2,-0.6
COc1ccc(-n2cccc2/C=C2\C(=N)N3N=C(c4ccco4)SC3=NC2=O)cc1,-0.4,17.2,-6.2,-12.9,52.3*,-1.2
N=C1/C(=C/c2coc3ccccc3c2=O)C(=O)N=C2SC(c3ccco3)=NN12,0.0,-49.7,-0.5,15.3,-105.2,168.1*
COc1ccccc1NC(=O)c1ccc(S(=O)(=O)N(C)c2ccccc2OC)cc1,-0.2,21.7,-6.2,1.6,0.6,0.8
COc1ccc(NS(=O)(=O)c2cc(NC(=O)c3cnccn3)ccc2OC)cc1Br,0.6,4.9,-1.2,-8.5,-1.8,-2.6
COc1ccccc1NC(=O)COc1ccc(/C=N/NC(=O)c2cccnc2)cc1,0.3,-4.4,50.6*,4.0,-2.3,0.5
